PubChem BioAssay AID602364 (National Center for Advancing Translational Sciences (NCATS), 2012)
Records with an inconclusive call do not appear. Calls of active or inactive are those of the source. Calls follow the shape of the dose curve; as a rule, active = well fitted inhibition curve with a large enough effect; inconclusive = small, poorly fitted or top-dose-only effect; inactive = flat fitted curve, though single readings scatter.

The compounds below were run against Luciferin 4-monooxygenase (Photinus pyralis) (UniProt P08659) (assay: FLuc inhibitory activity for the follow-up compounds in a biochemical assay with 1mM ATP). Conditions: purified P. pyralis luciferase, luminescence; series mostly up to 57.5 µM.
How it was run: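 Purified P. pyralis luciferase (10nM) with 10uM D-luciferin (KM) and 1mM ATP in Tris acetate pH 7.5, Mg acetate; 12-point qHTS titration ~60uM–0.3nM; luminescence read by CCD imager.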

Sequence of Luciferin 4-monooxygenase (Photinus pyralis) (P08659 whole entry, looked up): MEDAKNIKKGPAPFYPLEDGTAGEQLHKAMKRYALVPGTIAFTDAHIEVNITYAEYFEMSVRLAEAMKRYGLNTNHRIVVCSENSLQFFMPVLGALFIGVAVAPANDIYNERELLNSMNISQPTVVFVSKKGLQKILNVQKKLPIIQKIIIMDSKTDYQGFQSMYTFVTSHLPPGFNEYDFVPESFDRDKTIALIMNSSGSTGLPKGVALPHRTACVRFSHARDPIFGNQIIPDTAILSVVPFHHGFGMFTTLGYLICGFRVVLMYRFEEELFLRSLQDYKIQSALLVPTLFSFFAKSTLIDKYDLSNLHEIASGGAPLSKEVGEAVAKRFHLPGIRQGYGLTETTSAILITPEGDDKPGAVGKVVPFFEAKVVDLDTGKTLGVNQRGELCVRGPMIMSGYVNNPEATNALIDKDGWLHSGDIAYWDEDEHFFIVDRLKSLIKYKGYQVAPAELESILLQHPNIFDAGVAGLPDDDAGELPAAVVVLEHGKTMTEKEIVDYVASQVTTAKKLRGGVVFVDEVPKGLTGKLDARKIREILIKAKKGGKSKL

Potency, active:
O=C(Nc1ccccc1-c1nc2ccccc2s1)c1cccnc1 36.6 µM
COc1ccc2nc(NC(=O)c3ccc4ncsc4c3)sc2c1 1.46 µM
O=C(Nc1ccccc1C(=O)O)c1cccc(NC(=O)c2ccccc2Cl)c1 20.6 µM
